Most compounds without a hit are left out; they make up all but 11% or so of the library.
Pf growth 96h: inhibits malaria parasite growth, 96 h; P. falciparum luciferase reporter growth, 96 h; Potency, µM (top dose mostly 28.7 µM), for inactives: at the top dose activity change, negative = inhibition, usual class: inhibitors; 320,000 compounds, 6.9% hits; AID 504834; also: % is scaled to controls: 0 for no effect and ±100 for the full control effect
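P. falciparum expressing integrated firefly luciferase grown in erythrocytes (2% hematocrit, 0.05% parasitemia final) with compounds for 96 hours at 37 C, 5% CO2. Growth inhibition read as loss of luminescence after adding luciferase detection reagent.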
HCV inh: blocks hepatitis C virus; Huh7.5.1 HCVcc-Cre infection, luciferase reporter, 44 h; Potency, µM (top dose mostly 41.8 µM), without a hit: at the highest dose activity change, negative = inhibition, actives largely listed as inhibitors; 340,000 compounds, 3.4% hits; also: % is scaled to controls: 0 for no effect and ±100 for the full control effect
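A cell-based infection assay in which seeded cells (1,000 per well) receive test compound after 4 h, are inoculated with HCVcc-Cre at approximately 0.5 moi, and are incubated 44 h before luminescence detection.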
Vaccinia mCherry: inhibitors of vaccinia virus infection (mCherry reporter signal); Vaccinia virus mCherry reporter infection, fluorescence; Potency, µM (doses to about 36.5 µM), without a hit: at the highest dose activity change, negative = inhibition, hits mostly inhibitors; 310,000 compounds, 0.63% hits; AID 720579; calls by dose curve; tested in A549 cells; also: % is scaled to controls: 0 for no effect and ±100 for the full control effect; nearly all actives have a fitted effect of over 35% in size
Pf growth 48h: P. falciparum growth inhibition at 48 hours (one generation). P. falciparum luciferase growth in erythrocytes, 48 h. Potency, µM (top dose mostly 28.7 µM), without a hit: top-dose activity change, negative = inhibition, hits mostly inhibitors. 310,000 compounds, 5.9% hits; also: % is scaled to controls: 0 for no effect and ±100 for the full control effect
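Parasite viability was followed by luminescence of a genomically integrated firefly luciferase. Cultures held 0.1% parasitemia at 2% hematocrit (final), incubated under 5% CO2 at 37 C.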
NS1 inh: inhibitors of influenza NS1 protein function. Potency, µM (highest dose often 46.1 µM), inactives show top-dose activity, positive = more growth. 270,000 compounds, 0.4% hits. AID 2326; calls by dose curve; also: actives are rising curves; nearly all actives have a fitted effect of over 50% in size
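A cell-based growth assay was used: compounds that relieve NS1-induced slow growth of budding yeast raise OD600. Assay medium was yeast nitrogen base with ammonium sulphate and -URA supplement, pH 6.0, with 2% galactose.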
Vaccinia Venus: vaccinia inhibition (Venus reporter) | Potency, µM (titrated, usually from 36.5 µM), inactives show at the top dose activity change, negative = inhibition, actives largely listed as inhibitors | 330,000 compounds, 0.46% hits | Vaccinia virus Venus reporter expression, fluorescence; calls by dose curve; tested in A549 cells; also: % is scaled to controls: 0 for no effect and ±100 for the full control effect; nearly all actives have a fitted effect of over 30% in size
* = called active by the depositor; [ ] = another dose, or the depositor's remark. Unless noted, calls follow the shape of the dose curve; as a rule, active = well fitted inhibition curve with a large enough effect; inconclusive = small, poorly fitted or top-dose-only effect, or another doubt; inactive = no such curve, though single readings can be large or run the other way. Potency is read from the fitted curve at half-maximal effect.

C/C(=C\C(=O)c1ccc(C)cc1)Nc1cccc(O)c1 was read as Pf growth 96h 144.7%, HCV inh 12.6µM*, Vaccinia mCherry -24.6%, Pf growth 48h 398.4%, NS1 inh -37.9% and Vaccinia Venus -7.6%.
For Cc1c(C(=O)N2CCC(n3nccc3NC(=O)C3CC3)CC2)[nH]c2ccc(Cl)cc12 the results were Pf growth 96h inconclusive, HCV inh -14.4%, Vaccinia mCherry -10.5%, Pf growth 48h -24.3%, NS1 inh -1.0% and Vaccinia Venus -2.1%.
For Cc1c(C(=O)c2ccccc2)oc2ccc3ccccc3c12 the results were Pf growth 96h inactive, HCV inh inconclusive, Vaccinia mCherry -8.1%, Pf growth 48h 270.5%, NS1 inh 2.3% and Vaccinia Venus 4.5%.
`COc1ccc(O)c(C(=O)c2cc(C#N)c(=O)n(-c3ccc(Cl)cc3)c2)c1` gave Pf growth 96h 5.86µM*, HCV inh inconclusive, Pf growth 48h 7.38µM* and NS1 inh 2.7%.
For COc1cc(C(=O)Nc2ccc(N(C)C)cc2)cc(OC)c1OC the results were Pf growth 96h 220.4%, HCV inh inconclusive, Vaccinia mCherry -1.5%, Pf growth 48h 140.4%, NS1 inh -2.8% and Vaccinia Venus -11.9%.
COc1ccc(N2C(=O)CSC2c2ccc([N+](=O)[O-])cc2)cc1 (stereo not drawn) was read as Pf growth 96h 5.22µM*, HCV inh -21.1%, Vaccinia mCherry -13.0%, NS1 inh 2.6% and Vaccinia Venus -7.4%.
Screening COCCN(CCOC)c1nc(-c2ccccc2)nc2ccccc12 returned Pf growth 96h inconclusive, HCV inh inconclusive, Pf growth 48h 13.1µM* and NS1 inh -41.2%.
For CCN(CC)C(=O)Cn1cc(S(=O)(=O)CC(=O)Nc2ccc(C(N)=O)cc2)c2ccccc21 the results were Pf growth 96h inconclusive, HCV inh 0.562µM*, Pf growth 48h -6.6% and NS1 inh 7.4%.
`CSc1nsc(SC)c1NC(=O)Nc1ccccc1C` gave Pf growth 96h -26.3%, HCV inh -5.0%, Vaccinia mCherry 4.1%, Pf growth 48h 55.0% and Vaccinia Venus -4.0%.
COc1ccc(CN(C)CC(=O)Nc2ccccc2C(F)(F)F)c(OC)c1 was read as Pf growth 96h 61.8%, HCV inh 32.5%, Vaccinia mCherry inactive, Pf growth 48h 10.3%, NS1 inh 3.8% and Vaccinia Venus -7.8%.
Screening O=C(Nc1ccc(OC(F)F)c(Cl)c1)[C@@H]1CCCN1C(=O)c1cccs1 returned Pf growth 96h 4.15µM*, HCV inh -3.8%, Vaccinia mCherry -10.8%, Pf growth 48h inconclusive, NS1 inh -2.6% and Vaccinia Venus -7.1%.
COc1cc(NC(=O)c2cc3c(Cl)nc4ccccc4c3s2)cc(OC)c1OC was read as Pf growth 96h inconclusive, HCV inh inconclusive, Vaccinia mCherry inactive, Pf growth 48h 0.828µM*, NS1 inh 12.3% and Vaccinia Venus -3.3%.
For Cc1cccc(CN2CCN(Cc3ccc(Cl)cc3)CC2)c1 the results were Pf growth 96h inconclusive, HCV inh 6.31µM*, Vaccinia mCherry -12.7%, NS1 inh 0.7% and Vaccinia Venus -1.3%.
`O=c1c(-c2c(O)cc(O)c3c(=O)cc(-c4ccc(O)cc4)oc23)c(-c2ccc(O)cc2)oc2cc(O)cc(O)c12` gave Pf growth 96h 40.4%, HCV inh 19.8%, Vaccinia mCherry 1.2%, Pf growth 48h -2.4%, NS1 inh -30.6% and Vaccinia Venus -0.5%.
Screening CCOC(=O)C1=C(C)Nc2[nH]c(=O)[nH]c(=O)c2C1c1cccs1 (stereo not drawn) returned Pf growth 96h -0.1%, HCV inh 6.8%[8.37 µM], Vaccinia mCherry -18.0%, Pf growth 48h 20.5%, NS1 inh -1.0% and Vaccinia Venus -6.3%.
Screening CC(C)(Oc1ccc(Cl)cc1)C(=O)N(Cc1ccccc1)c1ccccn1 returned Pf growth 96h 1.85µM*, HCV inh 1.3%, Vaccinia mCherry -13.3%, Pf growth 48h inconclusive, NS1 inh -32.9% and Vaccinia Venus -5.4%.
CCCCOc1ccc(Br)cc1CSC(=N)N was read as Pf growth 96h inconclusive, HCV inh 2µM*, Vaccinia mCherry -25.5%, Pf growth 48h 4.65µM*, NS1 inh -5.0% and Vaccinia Venus -16.2%.
`CCC(C)N1CCN(S(=O)(=O)c2ccc(NC(C)=O)cc2)CC1` (stereo not drawn) gave Pf growth 96h -25.3%, HCV inh 13.1%, Vaccinia mCherry inactive, Pf growth 48h -1.6%, NS1 inh 1.5% and Vaccinia Venus -2.9%.
`CCC(CC)C(=O)NCCc1cc2ccc(C)cc2[nH]c1=O` gave Pf growth 96h 0.0%, HCV inh 3.7%, Vaccinia mCherry -21.7%, Pf growth 48h 8.6%, NS1 inh 0.8% and Vaccinia Venus -4.4%.
Screening Cc1ccc(C(=O)/C=C/c2cn(CC(O)CN3CCc4ccccc43)c3ccccc23)cc1 (stereo not drawn) returned Vaccinia mCherry -13.8% and Vaccinia Venus -13.8%.
For CCOc1ccc2c(c1)C(N(CCN1CCOCC1)C(=S)Nc1ccccc1OC)CC(C)(C)O2 (stereo not drawn) the results were Pf growth 96h 10.4µM*, HCV inh 2.4% and Pf growth 48h inconclusive.
Cc1ccc(C(=O)C2=C(O)C(=O)N(CCN(C)C)C2c2ccccn2)o1 (stereo not drawn) was read as NS1 inh 5.7%.
`COc1ccccc1NC(=O)Nc1nc(CC(=O)N2CCN(c3ccc(F)cc3)CC2)cs1` gave Pf growth 96h inconclusive, HCV inh 11.2µM*, Vaccinia mCherry inconclusive, Pf growth 48h 9.28µM* and Vaccinia Venus -28.4%.
For Cc1ccc(/C=N/NC(=O)c2cccc(S(=O)(=O)Nc3ccccc3Cl)c2)o1 the results were Pf growth 96h 2.9%, HCV inh 38.0%, Vaccinia mCherry inactive, Pf growth 48h 23.7%, NS1 inh -0.1% and Vaccinia Venus -6.5%.
For Cn1nc(CC(=O)NCc2cccc3ccccc23)c2ccccc2c1=O the results were Pf growth 96h inconclusive, HCV inh inconclusive, NS1 inh 3.8% and Vaccinia Venus -2.0%.
Screening CCc1ccc(NC(=O)C2=CC(c3ccc(OC)c(OC)c3)=NS(=O)(=O)N2C)cc1 returned Pf growth 96h -21.5%, HCV inh 5.62µM*, Vaccinia mCherry -5.7%, Pf growth 48h -8.1%, NS1 inh inconclusive and Vaccinia Venus -21.3%.
For O=C(c1cn(Cc2ccccc2)nc1-c1ccc(Cl)cc1)N1CCN(c2ccccn2)CC1 the results were Pf growth 96h 9.28µM*, HCV inh inconclusive, Vaccinia mCherry -11.9%, Pf growth 48h 13.1µM* and Vaccinia Venus 1.4%.

Screens (PubChem BioAssay)
